In article PMC4336329 (PLoS ONE, 2015):
Out of some 310,000 compounds screened, about 14,000 (4.5%) showed an effect of 50% or more. Effects have a minus sign here. This excerpt belongs to a sample that is enriched for strong results.

The compounds below were run against human ether-à-go-go-related gene (hERG) potassium channel (human, UniProt Q12809) (assay: primary screen, population patch clamp on CHO cells stably expressing hERG; higher = less effect of the substance).
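Further: peak tail current of the secondary pulse compared with the same well before compound.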

Sequence of human ether-à-go-go-related gene (hERG) potassium channel (Q12809 whole entry, looked up): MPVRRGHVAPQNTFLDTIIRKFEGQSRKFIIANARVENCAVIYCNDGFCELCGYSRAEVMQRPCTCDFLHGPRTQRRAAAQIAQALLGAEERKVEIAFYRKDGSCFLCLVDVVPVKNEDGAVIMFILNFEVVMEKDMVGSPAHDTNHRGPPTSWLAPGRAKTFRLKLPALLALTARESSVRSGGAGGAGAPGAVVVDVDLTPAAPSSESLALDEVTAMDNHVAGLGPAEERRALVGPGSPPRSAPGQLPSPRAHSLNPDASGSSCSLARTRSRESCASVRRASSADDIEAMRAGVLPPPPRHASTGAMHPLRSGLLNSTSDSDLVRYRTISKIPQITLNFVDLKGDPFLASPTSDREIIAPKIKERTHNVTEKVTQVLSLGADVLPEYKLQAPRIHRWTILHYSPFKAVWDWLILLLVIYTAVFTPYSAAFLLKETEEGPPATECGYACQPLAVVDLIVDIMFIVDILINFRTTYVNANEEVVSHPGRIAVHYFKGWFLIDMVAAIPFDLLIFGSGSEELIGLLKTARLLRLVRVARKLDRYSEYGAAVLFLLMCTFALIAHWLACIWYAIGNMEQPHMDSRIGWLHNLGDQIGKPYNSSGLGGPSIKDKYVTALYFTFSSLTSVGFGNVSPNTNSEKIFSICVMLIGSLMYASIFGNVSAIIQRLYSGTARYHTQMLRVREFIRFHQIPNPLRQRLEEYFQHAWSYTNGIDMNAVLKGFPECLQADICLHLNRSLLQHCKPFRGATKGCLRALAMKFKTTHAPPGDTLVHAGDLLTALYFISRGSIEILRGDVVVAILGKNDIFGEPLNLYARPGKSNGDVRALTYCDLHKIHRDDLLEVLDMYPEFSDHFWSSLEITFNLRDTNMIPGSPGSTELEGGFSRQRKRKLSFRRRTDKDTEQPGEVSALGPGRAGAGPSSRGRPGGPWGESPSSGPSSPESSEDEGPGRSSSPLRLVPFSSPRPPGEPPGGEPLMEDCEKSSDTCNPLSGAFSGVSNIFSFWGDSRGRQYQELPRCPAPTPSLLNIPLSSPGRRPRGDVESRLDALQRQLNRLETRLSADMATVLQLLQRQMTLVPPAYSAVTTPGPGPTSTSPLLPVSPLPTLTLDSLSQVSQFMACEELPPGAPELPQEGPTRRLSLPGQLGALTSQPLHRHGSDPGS

| Structure (SMILES) | hERG current change (%, negative = inhibition) at 10uM [%] |
| --- | --- |
| Cc1cc(=O)n2c3ccccc3n(C)c2n1 | 9.7 |
| Cc1ccc(NS(=O)(=O)c2cccs2)c(C)c1 | -2.42 |
| Cc1ccccc1CC1(CO)CCCN(Cc2nc(-c3cccs3)oc2C)C1 (centres unmarked) | -61.1 |
| COc1ccccc1-c1nnc(NC(=O)c2ccc(S(=O)(=O)N3CCCC3)cc2)o1 | -17.3 |
| O=C(CSc1ccc2nnc(-c3cccnc3)n2n1)Nc1ccc(F)cc1 | -31.5 |
| O=c1cc([O-])n(Cc2ccc(F)cc2)c(=O)[nH]1.[NH4+] | 21.7 |
| N#CCCN(C(=O)COC(=O)COc1ccccc1Cc1ccccc1)c1ccccc1 | 15 |
| CN(C)S(=O)(=O)c1cccc(NC(=O)c2cccc(S(=O)(=O)N3CCc4ccccc43)c2)c1 | -4.62 |
| CC(=O)c1cccc(N(C(=O)c2csnn2)C(C(=O)NC2CCCC2)c2ccccc2)c1 (centres unmarked) | -18.5 |
| CCCc1nn2c(=O)cc(CSCC(=O)Nc3ccc(F)cc3)nc2s1 | -1.51 |
| CCc1ccc(CN(C)CC(=O)Nc2ccc3c(c2)CCC3)cc1 | 9.39 |
| O=C(Cn1cnc2c(nnn2Cc2ccccc2)c1=O)NCc1ccccc1Cl | 5.76 |
| COc1ccc(-c2n[nH]c(=S)n2-c2ccc(C)cc2C)cc1 | 19.5 |
| Cc1oc2c(C)c3oc(=O)c(CCC(=O)N4C[C@H]5C[C@@H](C4)c4cccc(=O)n4C5)c(C)c3cc2c1C | -51.7 |
| Cc1ccc(S(=O)(=O)c2cc3c(=O)n4ccccc4nc3n(CC3CCCO3)c2=N)cc1C (centres unmarked) | -50.8 |
| COc1ccc([N+](=O)[O-])cc1NC(=O)COC(=O)/C=C/c1ccco1 | 1.54 |
| Cc1ccc(S(=O)(=O)N(C)CC(=O)N(CC(C)C)C2CCS(=O)(=O)C2)cc1 (centres unmarked) | -2.85 |
| COc1ccc(C2=NOC(C(=O)Nc3ccc4c(c3)OCCO4)C2)c(OC)c1 (centres unmarked) | 3.96 |
| COC(=O)C1=C(c2ccc(OC(F)(F)F)cc2)C[C@@H]2CC[C@H]1N2C(=O)NCCNC(C)=O | 2.65 |
| CC1(C)C(=O)N(c2ccccc2Cl)C(=O)c2ccccc21 | -18.2 |
| CSc1ccc(CN2CCC(CO)(Cc3ccc(Cl)cc3)CC2)cc1 | -81.3 |
| O=C(NCc1cccc(Cl)c1)C1=CC=CN2CCS(=O)(=O)N=C12 | -5.54 |
| Cc1ccc(-c2noc(-c3ccccc3C(=O)N3CCOCC3)n2)cc1 | -12.2 |
| COc1ccc(-c2[nH]ncc2CN2CCCN(C(=O)c3ccco3)CC2)cc1F | -55.2 |
| COc1ccc(-n2c(SCC(=O)Nc3nccs3)nc3c(c2=O)SC(C)C3)cc1 (centres unmarked) | -13.5 |
| COC(=O)C1=COC(C)C2CN3CCc4c([nH]c5ccccc45)C3CC12 (centres unmarked) | -34.3 |
| COc1ccc(CNC(=O)c2cc(=O)c3cc(C)cc(C)c3o2)cc1 | 2.04 |
| CC#C[C@@H](CC)c1ccc2ccn(C)c2c1 | -4.51 |
| CCc1ccc(NC2=NCC(c3ccccc3)S2)cc1 (centres unmarked) | -17.5 |
